According to ChEMBL document CHEMBL3988442, “University of Dundee, Small-Polar-MMV Screening Library” (2021):
In all, about 69,000 compounds went through this assay and about 950 (1.4%) showed an effect of 50% or more. This excerpt belongs to a sample that is enriched for strong results.

system: Mycobacterium tuberculosis; assay: Cornell M. t heat shock assay; format: functional, organism-based; parameters: dose or concentration left out as unconfirmed; note: in the data most compounds retested in dose-response had high values

Compound | Percent Effect
CN(Cc1nccs1)c1nc(-c2ccccn2)nc2c1CCNCC2 | 47.94%
O=C(c1ccccn1)N1CCCN(Cc2nnc(C3CC3)o2)CC1 | 27.04%
O=C(O)C(F)(F)F.c1cnc(N2CCC3(CC2)CN(CC2CC2)c2ccccc23)nc1 | 54.56%
O=C(O)C(F)(F)F.O=C(c1cccnc1)N1CCC2(CCN(C(=O)c3ccco3)CC2)C1 | 23.94%
O=S(=O)(C1CC1)N1CCc2ncnc(-c3ccsc3)c2CC1 | -2.171%
Cc1noc(C)c1CNc1c(N2CCCC2)cccc1N1CCCC1 | 65.01%
Cc1cccc(CN2CCc3nnc(CN4CCCCC4)n3CC2)n1.O=C(O)C(F)(F)F.O=C(O)C(F)(F)F | -5.727%
CC(Cn1cccn1)NCc1csc(-c2ccccc2F)n1 (stereo not given) | 54.47%
CN(C)c1nc2c(c(N(C)Cc3n[nH]c4c3CCCC4)n1)CCNCC2 | 31.61%
COCC(=O)NC[C@H]1CC[C@H](c2nnc(-c3ccncc3)o2)CC1 | -43.76%
c1ccc(O[C@H]2COCCN(Cc3c[nH]c4ccccc34)C2)cc1 | 78.8%
Cc1cccc(CN2Cc3nccn3CC(CN3CCOCC3)C2)c1.O=C(O)C(F)(F)F.O=C(O)C(F)(F)F (stereo not given) | -25.56%
CCCN(C(=O)c1cnccn1)c1nc2c(s1)CCc1c-2cnn1C | -8.207%
CCc1ccc(CN2CCCn3c(nc(Cn4ccnc4)cc3=O)C2)o1.O=C(O)C(F)(F)F.O=C(O)C(F)(F)F | -19.48%
CNc1cncc(C2CCCN2S(=O)(=O)c2ccccc2)n1 (stereo not given) | -16.46%
Cc1nc(C)n(CC2CCCN2Cc2nc3ccccc3n2C)n1 (stereo not given) | -5.876%
CN1C(=O)CCC12CCN(c1ccc(C#N)cn1)CC2.O=C(O)C(F)(F)F | 8.745%
CS(=O)(=O)N1CCC2(CC1)CC(NCc1ccco1)c1ccccc12.O=C(O)C(F)(F)F (stereo not given) | 55%
CC(C)CNc1nc(C(=O)/N=c2\[nH]nc(C(C)(C)C)s2)cs1 | 29.68%
COc1ccc(OC)c(CN(Cc2ccco2)Cc2[nH]cnc2C)c1.O=C(O)CC(O)(CC(=O)O)C(=O)O | -22.22%
Br.O=C(CN(C1=NCCCC1)c1ccccc1)c1ccc2c(c1)OCCO2 | -15.61%
CC(C)c1nc(-c2ccnc(N3CCNCC3)n2)no1.Cl.Cl | -7.834%
Cl.c1cncc(CNCc2cccs2)c1 | 5.045%
Cc1ccccc1CS(=O)(=O)c1nnc(C(C)NC(=O)OC(C)(C)C)o1 (stereo not given) | 89.48%

Compound | Percent Effect
Cc1ccccc1C(=O)N1CCC2(CCCN2CCN(C)C)CC1.O=C(O)C(F)(F)F.O=C(O)C(F)(F)F | 12.9%
CN(C)S(=O)(=O)N1C[C@H]2C[C@H](C(=O)Nc3ccccc3)[C@@H](C1)O2 | 3.45%
Cc1ccc(CNCC(C)Oc2ccccn2)cc1.Cl (stereo not given) | -12.77%
O=C(Cn1cccnc1=O)NC(Cc1cccs1)c1ccccn1 (stereo not given) | -7.839%
Cc1nc(NC(=O)C2(C)CN(C)CCO2)sc1C.Cl (stereo not given) | -1.317%
CCN(CC)c1ccc(NS(=O)(=O)c2cnn(C)c2)cn1 | -23.7%
O=C(O)C(F)(F)F.O=C(c1ccco1)N1C[C@@H]2OCCN(c3ncccn3)[C@@H]2C1 | -4.269%
Cc1ccc(Cl)cc1N1CCC(CNC(=O)CCn2ccnn2)C1 (stereo not given) | 62.44%
CC(C)Nc1cc(N2CCC(n3cc(C4CC4)nn3)CC2)ncn1 | -24.54%
Cc1ccc(C(=O)N2CC[C@@H]3CN(C4CCOCC4)CCO[C@@H]3C2)o1.O=C(O)C(F)(F)F | 5.788%
Cn1ccnc1-c1nc(N2CCCCC2)ncc1-c1ccccc1F | -0.09407%
Cc1cc(=O)[nH]c(-n2nc(C3CC3)cc2N)n1 | 101%
CC(=O)N1CCO[C@@H]2CN(S(=O)(=O)c3cccnc3)C[C@@H]2C1.O=C(O)C(F)(F)F | 22.17%
COc1ccc(CN(C(=O)C2CCOCC2)c2ccncc2)cc1 | -4.775%
CN(C)CCn1c2c(ccc1=O)CCN(Cc1cnn(C)c1)CC2.O=C(O)C(F)(F)F.O=C(O)C(F)(F)F | 10.2%
Cc1cc(Nc2nc(C)cs2)nc(C2CCCCN2CCO)n1 (stereo not given) | 103.2%
C1CC(CN2C[C@H]3CC[C@@H]2CN(Cc2nnc(C4CC4)o2)C3)C1 | 16.6%
CC(C)c1nn(C)c(N(C)C)c1CNCc1cccc2cccnc12.Cl | 16.12%
Cl.Cn1nc(C2CCN(C(=O)CCN3CCOCC3)CC2)c2cccnc21 | 0.9946%
O=C(CC1CN(Cc2ccccc2)CCO1)NC1CCCC1 (stereo not given) | -14.55%
COc1ccc(F)c(CN2CCCC3(CCN(C4CCOCC4)C3)C2)c1 (stereo not given) | 99.36%
Cc1cc(N(C)Cc2ccsc2)n2nc(C)c(C)c2n1 | 86.91%
CC(C)N1Cc2c(C(=O)N3CCOCC3)nn(C)c2C1.O=C(O)C(F)(F)F.O=C(O)C(F)(F)F | -12.04%
O=C(NCc1ccccn1)[C@H]1COC[C@H]2CN(C3CCCC3)C[C@H]21.O=C(O)C(F)(F)F.O=C(O)C(F)(F)F | -26.6%

Compound | Percent Effect
O=C(CCC1CCCO1)NCCCO (stereo not given) | -7.133%
Cc1ccc(CN2CCC[C@@H]3CN(C(=O)c4ccco4)C[C@@H]32)s1.O=C(O)C(F)(F)F | -26.86%
COc1ccc2c(c1)CN(Cc1nc3c(cnn3C)c(=O)[nH]1)CC2 | -0.696%
Cc1cnn(CC2CCCN2Cc2noc(C)n2)c1 (stereo not given) | -1.003%
Cl.Cl.c1ccc(OC[C@@H]2CCC[C@@]23CNCCO3)nc1 | -6.285%
CN1CCN(C(=O)c2csnn2)c2ccccc21 | -18.09%
NC(=O)Cc1ccc(OCc2noc(C(=O)N3CCCC3)n2)cc1 | -10.23%
Cc1ccc(OCc2occc2C(=O)N2C[C@@H]3[C@@H](CN(C)C)[C@@H]3C2)cc1 | -7.572%
O=C(NCC1CCOC1)Nc1ccc(OCC(F)(F)F)nc1 (stereo not given) | 3.959%
O=C(O)C(F)(F)F.O=C(O)C(F)(F)F.O=C(c1ccnnc1)N1C[C@@H]2OCCN(CCN3CCCC3)[C@@H]2C1 | -5.03%
CN(C)CCN1CCO[C@@H]2CN(C(=O)Cc3ccsc3)CC[C@@H]2C1 | 50.48%
Cc1ccc2c(c1)C(NC1CC1)CC21CCNCC1.Cl (stereo not given) | -15.52%
CC(C)Cc1cc(NC(=O)c2ccccc2)n(C)n1 | 19.61%
COc1c(C)cnc(CNCC(C)C)c1C | -4.994%
Cc1cccc(Nc2cc(C)nc(C3CCN(C(C)C)C3)n2)n1.O=CO (stereo not given) | -16.48%
COc1ccc2c(c1)CN(C)C(=O)CCN2CC(O)C(F)(F)F (stereo not given) | 35.74%
COCCn1ccc(=O)c(OCC(=O)Nc2ccc(Br)cc2)c1C | 17.79%
CCc1cc(C(F)(F)F)n2nc(C3CCCN3C3CCSCC3)cc2n1.O=C(O)CC(O)(CC(=O)O)C(=O)O (stereo not given) | 5.555%
CC(C)Oc1ccc(CN2CCC(Cc3nnc(CO)n3C)CC2)cc1 | -21.53%
Cc1ccc(-c2nc(CNS(=O)(=O)N(C)C)[nH]c2-c2ccccn2)cc1 | 101.5%
Cc1cnn(CC2CCCCN2CC(=O)Nc2nncs2)c1 (stereo not given) | 18.17%
Cc1cnn(CC2CCCN2CC(=O)NCc2ccccn2)c1 (stereo not given) | -22.46%
CCN(Cc1cccc(Cl)c1)Cc1ncc(C(C)(C)C)o1 | -28.51%
Cc1ccc(C(=O)Nc2ccc(N3CCC(O)CC3)c(C#N)c2)s1 | 25.13%

Compound | Percent Effect
CC1CN(C)CCN1C(=O)c1cnc2c(cnn2C2CCCC2)c1 (stereo not given) | -19.82%
CC(C(N)=O)n1nc(-c2cccs2)cc(N)c1=O (stereo not given) | 10.66%
Cc1csc(NC(=O)CN(C)CCOc2cccc(F)c2)n1 | 95.41%
O=C(O)C(F)(F)F.O=C1CCC2(CCN(Cc3ccc(F)cc3)CC2)N1Cc1ccccc1 | 1.967%
Cc1ccccc1C(C)NC(=O)Cc1c(C)nc2cc(=O)[nH]n2c1C (stereo not given) | 33.63%
C[C@H]1CN(c2ccccn2)C[C@@]12CCN(c1cccnc1)C2=O.O=C(O)C(F)(F)F.O=C(O)C(F)(F)F | 11.35%
Cc1ccc(CN2CCC3(CCN(c4cnn(C)c4)C3=O)C2)s1.O=C(O)C(F)(F)F (stereo not given) | -24.12%
CCOc1ccccc1C(N)CC(C)C (stereo not given) | 6.467%
CCn1ncc2c1CN(C(=O)c1cscn1)CC2COC.O=C(O)C(F)(F)F (stereo not given) | 5.615%
Cc1cc(NC(=O)C(C)C)n(-c2nc(C)c(C)c(=O)[nH]2)n1 | 104.4%
CCc1nc(CN2CCCN(C(=O)c3cn[nH]c3CC)CC2)cs1 | 52.06%
Cc1noc(C)c1C(=O)N1Cc2ncn(C)c2C(COCC(C)C)C1.O=C(O)C(F)(F)F (stereo not given) | 10.61%
Cn1c(CCN2CCN(CCc3ccccc3)CC2)nc2ccccc21 | 5.82%
Cl.NCC1CCCCN1C(=O)Cc1cccc(Cl)c1 (stereo not given) | -16.31%
COc1coc(CN2CCCC(CCc3ccc(F)cc3)C2)cc1=O (stereo not given) | -2.405%
O=C(O)C(F)(F)F.O=C(O)C(F)(F)F.c1cncc(C2COC3(CCN(Cc4nccs4)CC3)C2)c1 (stereo not given) | -9.404%
Cc1cnn(CC2CCCCN2CC(=O)Nc2nc(C)cs2)c1 (stereo not given) | 74.94%
c1ccc(C2CCCN(c3cncc(-n4cccn4)n3)CC2)cc1 (stereo not given) | 6.437%
Cc1noc(NCc2cc(F)ccc2F)n1 | -3.185%
CN1CCCCC1c1ncc2c(n1)CCN(CCCc1ccccc1)C2 (stereo not given) | 101.2%
O=C(C1=CCCC1)N1C[C@@H]2COC[C@]2(COc2cccnc2)C1 | 1.513%
Cc1ccc(C(=O)N2CCC3(CCN3Cc3ccc(F)cc3)C2)cn1.O=C(O)C(F)(F)F (stereo not given) | 99.27%
COc1ccc(Oc2ncccc2NC(=O)N2CC[C@H](O)C2)cc1 | -5.111%
